High-throughput results (PubChem)
An excerpt weighted towards active compounds, which were near 2.6% of everything screened.
Cruzain Triton: cruzain (T. cruzi) inhibition with detergent. P25779. purified cruzain, Z-FR-AMC fluorescence, 0.01% Triton. Potency, µM, without a hit: max response, negative = inhibition, most hits filed as inhibitors. 0.43% of 200,000 active. AID 1478;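 also: plate controls were neutral wells for no effect and buffer without enzyme for full effect; nearly all actives have a fitted effect of over 40% in size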
Target sequence (P25779 123-467 limits assumed): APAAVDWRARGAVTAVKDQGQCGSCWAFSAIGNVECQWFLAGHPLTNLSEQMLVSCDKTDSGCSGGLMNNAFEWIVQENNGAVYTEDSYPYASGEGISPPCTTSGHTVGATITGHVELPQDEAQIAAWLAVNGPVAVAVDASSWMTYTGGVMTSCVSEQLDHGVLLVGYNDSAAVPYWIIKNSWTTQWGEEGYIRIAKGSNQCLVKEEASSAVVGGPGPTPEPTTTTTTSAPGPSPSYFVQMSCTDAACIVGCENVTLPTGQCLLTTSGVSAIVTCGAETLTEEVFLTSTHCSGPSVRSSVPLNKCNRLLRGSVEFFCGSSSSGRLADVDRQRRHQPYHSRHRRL
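15 min RT preincubation of 1.5 nM cruzain with compound, then 2 uM Z-FR-AMC added; kinetic AMC fluorescence, 60 s delta. Triton X-100 0.01%, pH 5.5.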
Cruzain inh noDet: blocks cruzain activity in detergent-free assay; purified cruzain, Z-FR-AMC fluorescence, no detergent; Potency, µM, inactives show max response, negative = inhibition, hits mostly inhibitors; 2.3% of 200,000 active; AID 1476;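 also: plate controls were enzyme without inhibitor for no effect and buffer without enzyme for full effect; nearly all actives have a fitted effect of over 40% in size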
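Purified cruzain at 1.5 nM, pre-incubated 15 min with compound at room temperature in 100 mM sodium acetate pH 5.5, 5 mM DTT, 0.00005% Triton X-100. Reaction started with 2 uM Z-FR-AMC; AMC fluorescence increase over 60 s gives rate.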
* hit, by the source's call; u = inconclusive; ! = not active in a repeat. Calls follow the shape of the dose curve; as a rule, active = well fitted curve in the direction sought with a large enough effect; inconclusive = small, poorly fitted or top-dose-only effect, or another doubt; inactive = no such curve, though single readings can be large; an effect the other way counts as inactive or inconclusive. Potency is read from the fitted curve at half-maximal effect.

SMILES	Cruzain Triton	Cruzain inh noDet
CCC(=O)N(CCC(c1ccccc1)c1ccco1)Cc1cccs1 (stereo not given)	-5.2%	0.1%
NC1=NC(=O)/C(=C\C=C\c2ccccc2)S1	3.5%	u
COCCCn1c(=N)c(C(=O)NCc2ccco2)cc2c(=O)n3cccc(C)c3nc21	-8.3%	-17.2%
COC(=O)[C@@]1(Cc2ccc(OC)cc2)[C@H]2c3cc(C(=O)N4CCCC4)n(CCSCCO)c3C[C@H]2CN1C(=O)c1ccccc1	-5.2%	u
CCNc1nnc(-c2ccncc2)s1	-0.5%	-9.2%
COc1cc2c(cc1OC)C1=NC(=O)CN1C(SCc1ccc(C)cc1)=N2	5.6%	-9.1%
Cc1ccc(OCC(=O)N2CC3(C)CC2CC(C)(C)C3)cc1 (stereo not given)	-1.0%	12.9%
CC(C)C[C@H](NC(=O)C1OC1C(=O)O)C(=O)NCCCCN=C(N)N (stereo not given in full)	0.0794µM*	0.0398µM*
S=C(NCc1ccc(Cl)c(Cl)c1)Nc1ccc2c(c1)OCO2	-12.6%	-26.6%
COc1ccc(N=C2C(=Nc3ccc(OC)cc3)N(c3ccc(N(C)C)cc3)C(=S)N2c2ccc(OC)cc2)cc1	-5.0%	7.94µM*
COc1cc2c(cc1NC(=S)NC(=O)/C=C/c1ccco1)oc1ccccc12	-4.6%	12.6µM*
CC(=O)N1CCN(c2nc(-c3ccco3)c3c(c2C#N)CC(C)(C)SC3)CC1	-20.9%	u
COc1ccc(-n2c(=O)cc(N3CCN(c4ccccc4)CC3)[nH]c2=O)cc1	4.8%	-2.6%
Cc1cc(C)nc(NC(=O)CSc2nc3cc(Cl)ccc3s2)n1	-3.4%	6.4%
O=C1C2C3C=CC(C3=C(c3ccccc3)c3ccccc3)C2C(=O)N1Cc1ccccc1 (stereo not given)	2.6%	20µM*
CCOC(=O)c1cccc(NC(=O)c2cc3sccc3n2Cc2ccc(Cl)cc2)c1	4.3%	9.4%
COc1ccc(C(=O)CCC(=O)Nc2ccccc2C)cc1	0.2%	-7.3%
CCCCc1c(O)nc(SCC(=O)Nc2ccc3c(c2)CCC3)[nH]c1=O	-17.4%	20µM*
O=C1/C(=C/c2cccs2)SC(=S)N1c1ccccc1	-1.4%	u
CCOC(=O)C1=C(c2ccccc2)NC(=S)NC1c1cc([N+](=O)[O-])ccc1OC (stereo not given)	0.4%	25.1µM*
O=C1C(=C2CCCCC2)SC(=S)N1Cc1ccco1	20µM*	15.8µM*
COc1ccc(NC(=O)c2cc3ccccn3n2)cc1	-0.8%	-10.0%
CSc1nn(CC(=O)Nc2ccccc2F)c(N)c1S(=O)(=O)c1ccccc1	-3.0%	-8.2%
CC(=O)N[C@@H](CC(C)C)C(=O)O	-0.7%	-3.9%
COc1ccc(-c2csc(NC(=O)c3cccc(S(=O)(=O)N4CCN(C)CC4)c3)n2)cc1	-3.1%	-5.3%
SMILES	Cruzain Triton	Cruzain inh noDet
O=C(CSc1nc(-c2ccccc2)cc(C(F)(F)F)n1)NCc1cccs1	-5.8%	-0.4%
COc1ccc2c(-c3cc4ccc(OCc5ccc(F)cc5)cc4oc3=O)cc(=O)oc2c1	-7.1%	10µM*
COC(=O)c1cccc(-n2nnnc2SCC(=O)Nc2nc3c(s2)CCCC3)c1	-1.7%	u
Cc1cc(C)cc(OCC(=O)Nc2ccc3c(c2)C(=O)c2ccccc2C3=O)c1	-1.3%	25.1µM*
COC(=O)c1ccc(CC(=O)c2nc3ccccc3s2)cc1	-2.0%	31.6µM*
O=S(=O)(Nc1ccc(-c2nc3cccnc3s2)cc1)c1ccc(Cl)s1	-12.0%	u
Cc1c(Cc2ccccc2)sc(/N=C/c2c(O)ccc3ccccc23)c1C(N)=O	-8.2%	-19.4%
C=CCOC(=O)/C(=C\c1ccc(OC)cc1)NC(=O)c1ccco1	2.6%	-4.6%
CCOc1ccc(NC(=O)N(Cc2ccc(CC)cc2)Cc2cn[nH]c2-c2ccc(OC)cc2)cc1	-1.8%	2.0%
O=C1CC(SCc2nc3ccccc3[nH]2)C(=O)N1c1cccc(Cl)c1 (stereo not given)	-12.1%	15.8µM*
COc1cccc(C(=O)N(Cc2ccco2)Cc2cc3cccc(C)c3[nH]c2=O)c1	1.4%	-6.3%
Cc1cc(O)c(C(c2ccc(F)cc2)N2CCCCC2)c(=O)n1Cc1ccco1 (stereo not given)	1.0%	u
Cc1ccc(SCC(=O)Nc2cccc(-c3nc4cc(Cl)ccc4o3)c2C)cc1	-2.3%	-2.9%
CC(C)Oc1ccc(/C=N/NC(=O)C(CSCc2ccccc2)NC(=O)c2ccc([N+](=O)[O-])cc2)cc1 (stereo not given)	-2.9%	20µM*
COc1ccc2cc(C(=O)NCc3ccc4c(c3)CCN4C(=O)c3ccc(C)cc3)[nH]c2c1	-1.6%	12.6µM*
CCOc1ccc(-n2c(SCC(=O)N3CCCC3)nc3c([nH]c4ccccc43)c2=O)cc1	-0.4%	-2.0%
Cc1ccc(C)c(SCC(=O)Nc2cccc(S(=O)(=O)NC3=NCCCCC3)c2)c1	-4.9%	-1.8%
Cc1csc2nc(COC(=O)c3ccccc3NC(=O)c3ccc(C(C)(C)C)cc3)cc(=O)n12	-0.1%	-3.6%
O=C(Cn1ccc2ccccc2c1=O)NCC1COc2ccccc2O1 (stereo not given)	-0.9%	-11.2%
Cc1ccc(N=Cc2nc(-c3ccco3)oc2O)cc1	-16.0%	-16.2%
CC1CCN(S(=O)(=O)c2nnc(NC(=O)c3ccc(C(C)C)cc3)s2)CC1	-0.9%	1.6%
CC(C)=CCc1c2c(c3occ(-c4ccc(O)c(O)c4)c(=O)c3c1O)C=CC(C)(C)O2	-1.2%	25.1µM*!
COc1ccc2oc(=N)c(C(=O)Nc3ccccc3)cc2c1	3.9%	5.4%
Cc1c(NC(=O)c2ccccc2)cccc1[N+](=O)[O-]	-3.4%	-15.6%
COC(=O)c1sccc1NC(=O)/C=C\c1ccc(Cl)cc1Cl	3.2%	3.16µM*
SMILES	Cruzain Triton	Cruzain inh noDet
CC[C@H]1C(c2ccccc2)=NN(c2ccccc2)[C@@H]1CO	-7.5%	u
COc1cccc(-n2c(SCC(=O)Nc3sc4c(c3C(N)=O)CCC4)nc3ccccc3c2=O)c1	2.0%	25.1µM*
CCc1cccc2sc(NC(=O)c3ccc(N4C(=O)CCC4=O)cc3)nc12	1.6%	7.94µM*
Cc1ccnc(N2CCC(C(=O)NNC(=O)COc3cccc4ccccc34)CC2)n1	-5.9%	u
COc1ccc(N2CCN(C(=O)c3cn(CC(C)C)c(=O)c4c3c3ccccc3n4C)CC2)cc1	-11.1%	u
CCOc1ccc(C(=O)CSc2nnc(N)s2)cc1	-5.8%	25.1µM*
CC(C)CCOCC(=O)Oc1ccccc1C(=O)O	0.8%	-0.2%
Cc1ccc(C)c(SCC(=O)OCC(=O)Nc2ncc(C(F)(F)F)cc2Cl)c1	u	15.2%
Cc1cc(S(=O)(=O)NCc2ccccc2)ccc1OCC(=O)Nc1cccc([N+](=O)[O-])c1	-5.2%	25.1µM*
Cc1cc(Br)ccc1NC(=O)c1cc2c(s1)-c1ccccc1SC2	-7.4%	7.94µM*
O=C(NCc1nc2ccccc2[nH]1)c1cc2ccccc2oc1=O	14.1µM*	7.94µM*
